Screening results (PubChem)
This excerpt belongs to a sample that is enriched for hits.
RmlC RmlD mix: inhibitors of RmlC and RmlD coupled enzymes; actives 0.39% (n = 110,000); inhibition, % at 5.5 µM; RmlC/RmlD coupled enzyme inhibition, 384-well mixture HTS; AID 1532; in the data active = inhibition above about 30%, passing the limit was not always enough; inconclusive = no clear call, values can overlap the other calls
HIV RNase H inh-1: blocks HIV-1 RNase H cleavage of RNA/DNA duplex. P04585. RT-RNase H RNA/DNA duplex cleavage, fluorescence. inhibition, % at 10 µM. actives 1.9% (n = 65,000). AID 565; in the data active = inhibition above about 50%
HIV RNase H inh-2: confirmation of HIV-1 reverse transcriptase RNase H inhibitors. actives 39% (n = 1,000). inhibition, % at 10 µM. Recombinant RT RNase H, fluorescent RNA/DNA duplex cleavage. shares compounds with HIV RNase H inh-1; in the data active = inhibition above about 48%; inconclusive = no clear call, values can overlap the other calls
Each line names hits and unclear results; the compound was inactive in the other large screens (follow-up assays come after a bar, where shown).

Cc1cc(NC(=O)CN2CCc3ccccc3C2)nc2c1c(=O)oc1ccccc12	HIV RNase H inh-1 57.8 (no result: RmlC RmlD mix) | HIV RNase H inh-2 inactive
COCCNC(=O)C(OC(=O)CC1Sc2ccccc2NC1=O)c1ccccc1 (stereo not given)	none (no result: HIV RNase H inh-1)
COc1ccc(-n2c(SC(CN3CCCCC3)CN3CCCC3=O)nc3ccccc3c2=O)cc1 (stereo not given)	none (no result: HIV RNase H inh-1)
COC(=O)c1cc(NC(=O)c2ccccc2)c(=O)oc1C/C=N\OCc1ccc(Cl)cc1Cl	none (no result: HIV RNase H inh-1)
CC1SC(c2cccc(Cl)c2)NC1=O (stereo not given)	HIV RNase H inh-1 60 | HIV RNase H inh-2 inactive
CCC(Sc1nc2sc(C(=O)OC)c(C)c2c(=O)n1N)C(=O)NCC1CCCO1 (stereo not given)	none
CCOC(=O)c1c(N)sc(=S)c2c1CCC2	none
Cn1c(C(=O)OC(C(=O)NCc2ccco2)c2ccncc2)cc2sccc21 (stereo not given)	none (no result: HIV RNase H inh-1)
Cc1cccc(C)c1OCC(=O)Nc1cccc(-c2nnc(-c3ccccc3)o2)c1	none
COc1cc(C(=O)NC2CCCNC2)cc(OC)c1OC (stereo not given)	none (no result: HIV RNase H inh-1)
CCC1CCCCN1c1nc2c(c(=O)n(C)c(=O)n2C)n1CCSc1nc2ccccc2o1 (stereo not given)	none (no result: RmlC RmlD mix)
O=C(COc1cccc2cccnc12)N/N=C1\SCC(=O)N1Cc1ccccc1	none (no result: HIV RNase H inh-1)
CCCCNC(=O)c1sc(=S)n2c1[nH]c(=O)c1ccccc12	none
Cc1cc(NS(=O)(=O)c2ccccc2)c(C)c(Cl)c1O	HIV RNase H inh-1 79.8 | HIV RNase H inh-2 inactive
CCC(Sc1ccc(C(=O)O)cc1)C(=O)O (stereo not given)	HIV RNase H inh-1 57.2
COCCOc1ccc(C(F)(F)F)cc1Nc1nc2ccccc2o1	HIV RNase H inh-1 56 | HIV RNase H inh-2 inactive
Cc1cc(C)nc(N2CCCC(C(=O)Nc3cc(F)ccc3C)C2)n1 (stereo not given)	none (no result: RmlC RmlD mix)
CC(C)CC(C(=O)Nc1oc(-c2ccco2)c(-c2ccco2)c1C#N)N1C(=O)c2ccccc2C1=O (stereo not given)	HIV RNase H inh-1 62.1
Cc1cc(C)cc(OCC(=O)Nc2ccccc2C(=O)NCc2ccco2)c1	HIV RNase H inh-1 59.6
CCCn1c2c(c(O)c(C(=O)Nc3ncccc3C)c1=O)CCCC2	none
CCOC(=O)N1CC=C2C(C#N)=C(N)C(C#N)(C#N)[C@H](c3ccc(OC(C)C)c(OCC)c3)[C@H]2C1	HIV RNase H inh-1 89 | HIV RNase H inh-2 76
Cc1cc2oc(=O)cc(CN3CCC(C)CC3)c2c(C)c1Cl	none
O=C1CC(N2CCN(Cc3ccccc3)CC2)C(=O)N1c1ccccc1 (stereo not given)	none
NC(=O)c1cc[n+](CC2=C(C(=O)O)N3C(=O)[C@@H](NC(=O)C(c4ccccc4)S(=O)(=O)[O-])[C@H]3SC2)cc1 (stereo not given in full)	none (no result: HIV RNase H inh-1)
COC(=O)c1nc2n(n1)C(c1cc(OC)ccc1OC)C(C(=O)OC1CCCCC1)=C(C)N2 (stereo not given)	none
O=C(COC(=O)c1ccccc1S(=O)(=O)N1CCCCC1)NCC(F)(F)F	none
O=C1CN(Cc2ccccc2)C(=NCc2ccco2)S1	none
Cc1ccc(Sc2cc(Cl)nc(N)n2)cc1	none (no result: HIV RNase H inh-1)
CSc1nnc2c3cc(C)ccc3n(Cc3ccccc3)c2n1	HIV RNase H inh-1 50 | HIV RNase H inh-2 inactive
O=C(O)CCC(=O)N1CCC[C@H]1C(=O)O	none (no result: HIV RNase H inh-1)
O=C(CSc1nnc(-c2ccc(F)cc2)o1)c1ccc2c(c1)OCCO2	HIV RNase H inh-1 58.8 | HIV RNase H inh-2 inconclusive
Cc1c(Cc2ccccc2)c(=O)oc2cc(OC(=O)c3ccccc3)ccc12	none (no result: HIV RNase H inh-1)
CCOC(=O)C(CC)Sc1nnc2c3cc(C)ccc3n(C)c2n1 (stereo not given)	none (no result: HIV RNase H inh-1)
COc1ccccc1NC(=O)c1sc(NC(=O)c2ccco2)c(C#N)c1C	none (no result: HIV RNase H inh-1)
CC1(C)CC[C@@]23CC[C@]4(C)[C@@](OC2=O)(C3C1)[C@H]1O[C@H]1C1[C@@]2(C)CC[C@H](O)C(C)(C)C2CC[C@]14C (stereo not given in full)	none (no result: HIV RNase H inh-1)
O=C(CSc1nnc(-c2ccc(F)cc2)o1)N1CCN(C(=O)c2ccco2)CC1	HIV RNase H inh-1 81.0 | HIV RNase H inh-2 inactive
Cc1cc2n(n1)C(c1ccsc1)Nc1ccccc1-2 (stereo not given)	none
CC(C)c1ccccc1NC(=O)c1cccc(NC(=O)c2ccccc2)c1	none (no result: HIV RNase H inh-1)
Cc1[nH]c2ccc(-c3nnc(SCC(=O)c4ccc(F)cc4)o3)cc2c1C	HIV RNase H inh-1 78.5 | HIV RNase H inh-2 inconclusive
Cc1ccc2cc(CN(C(=O)c3ccco3)c3ccccc3C)c(=O)[nH]c2c1	HIV RNase H inh-1 70.0 | HIV RNase H inh-2 inactive
CCOC(=O)N1CC=C2C(C#N)=C(N)C(C#N)(C#N)[C@H](c3ccc(OCC)c(OCC)c3)[C@H]2C1	none
CCCn1c2c(c(O)c(C(=O)Nc3nc(C)cs3)c1=O)CCCC2	none
O=C(OCN1C(=O)c2ccccc2C1=O)C1CCCCC1	none
COc1cc2[nH]c3c(c2cc1OC)CCN1CCCC[C@@H]31	none (no result: HIV RNase H inh-1)
CCOC(=O)C(NCc1ccc2c(c1)OCO2)(NC(=O)c1ccccc1)C(F)(F)F (stereo not given)	none (no result: HIV RNase H inh-1)
COc1cc2c3c([nH]c2cc1F)C(=O)NCC3	none (no result: HIV RNase H inh-1)
